This is an account of results in paper PMC9911399, “Two distinct binding modes provide the RNA-binding protein RbFox with extraordinary sequence specificity”.

B1: AAAUGGU (DNA:RNA)
RNA: GGGAGACCGGAAUUCAGAUUGUCCAAAUGGUUUAAAUCCCGUCGUAGCCACCA
DNA 1: CAATCTGAATTCCGGTCTCCC
DNA 2: TGGTGGCTACGACGGGATT
B2: GAUCCGC (DNA:RNA)
RNA: B1 RNA with A25G, A27U, U28C, G29C, U31C
DNA 1: CAATCTGAATTCCGGTCTCCC
DNA 2: TGGTGGCTACGACGGGATT
B3: CCACACG (DNA:RNA)
RNA: B1 RNA with A25C, A26C, U28C, G29A, G30C, U31G
DNA 1: CAATCTGAATTCCGGTCTCCC
DNA 2: TGGTGGCTACGACGGGATT
B4: CUAAGCU (DNA:RNA)
RNA: B1 RNA with A25C, A26U, U28A, G30C
DNA 1: CAATCTGAATTCCGGTCTCCC
DNA 2: TGGTGGCTACGACGGGATT
B5: UUUGUCC (DNA:RNA)
RNA: GGGAGACCGGAAUUCAGAUUGUCCUUUGUCCUUAAAUCCCGUCGUAGCCACCA
DNA 1: CAATCTGAATTCCGGTCTCCC
DNA 2: TGGTGGCTACGACGGGATT
B6: UUUUGUG (DNA:RNA)
RNA: B5 RNA with G28U, U29G, C30U, C31G
DNA 1: CAATCTGAATTCCGGTCTCCC
DNA 2: TGGTGGCTACGACGGGATT
B7: UUUUUUG (DNA:RNA)
RNA: B5 RNA with G28U, C30U, C31G
DNA 1: CAATCTGAATTCCGGTCTCCC
DNA 2: TGGTGGCTACGACGGGATT
B8: UUGUCGU (DNA:RNA)
RNA: B1 RNA with A25U, A26U, A27G, G29C
DNA 1: CAATCTGAATTCCGGTCTCCC
DNA 2: TGGTGGCTACGACGGGATT
B9: UCCUUUG (DNA:RNA)
RNA: B5 RNA with U26C, U27C, G28U, C30U, C31G
DNA 1: CAATCTGAATTCCGGTCTCCC
DNA 2: TGGTGGCTACGACGGGATT
B10: UUGUUUG (DNA:RNA)
RNA: B5 RNA with U27G, G28U, C30U, C31G
DNA 1: CAATCTGAATTCCGGTCTCCC
DNA 2: TGGTGGCTACGACGGGATT
B11: UUUGUUG (DNA:RNA)
RNA: B5 RNA with C30U, C31G
DNA 1: CAATCTGAATTCCGGTCTCCC
DNA 2: TGGTGGCTACGACGGGATT
B12: UUGUUGU (DNA:RNA)
RNA: B1 RNA with A25U, A26U, A27G, G29U
DNA 1: CAATCTGAATTCCGGTCTCCC
DNA 2: TGGTGGCTACGACGGGATT
B13: UUUGUCG (DNA:RNA)
RNA: B5 RNA with C31G
DNA 1: CAATCTGAATTCCGGTCTCCC
DNA 2: TGGTGGCTACGACGGGATT
B14: UGACACA (DNA:RNA)
RNA: B5 RNA with U26G, U27A, G28C, U29A, C31A
DNA 1: CAATCTGAATTCCGGTCTCCC
DNA 2: TGGTGGCTACGACGGGATT
B15: AAUCAAU (DNA:RNA)
RNA: B1 RNA with A27U, U28C, G29A, G30A
DNA 1: CAATCTGAATTCCGGTCTCCC
DNA 2: TGGTGGCTACGACGGGATT
B16: GAAAAUG (DNA:RNA)
RNA: B1 RNA with A25G, U28A, G29A, G30U, U31G
DNA 1: CAATCTGAATTCCGGTCTCCC
DNA 2: TGGTGGCTACGACGGGATT
B17: CCUGCUU (DNA:RNA)
RNA: B5 RNA with U25C, U26C, U29C, C30U, C31U
DNA 1: CAATCTGAATTCCGGTCTCCC
DNA 2: TGGTGGCTACGACGGGATT
B18: AUGUAGU (DNA:RNA)
RNA: B1 RNA with A26U, A27G, G29A
DNA 1: CAATCTGAATTCCGGTCTCCC
DNA 2: TGGTGGCTACGACGGGATT
B19: UAUUUGU (DNA:RNA)
RNA: B1 RNA with A25U, A27U, G29U
DNA 1: CAATCTGAATTCCGGTCTCCC
DNA 2: TGGTGGCTACGACGGGATT
B20: CACGCGU (DNA:RNA)
RNA: B1 RNA with A25C, A27C, U28G, G29C
DNA 1: CAATCTGAATTCCGGTCTCCC
DNA 2: TGGTGGCTACGACGGGATT
B21: GGCAUGC (DNA:RNA)
RNA: B5 RNA with U25G, U26G, U27C, G28A, C30G
DNA 1: CAATCTGAATTCCGGTCTCCC
DNA 2: TGGTGGCTACGACGGGATT
B22: GCCAUGC (DNA:RNA)
RNA: B5 RNA with U25G, U26C, U27C, G28A, C30G
DNA 1: CAATCTGAATTCCGGTCTCCC
DNA 2: TGGTGGCTACGACGGGATT
B23: CGCAUGC (DNA:RNA)
RNA: B5 RNA with U25C, U26G, U27C, G28A, C30G
DNA 1: CAATCTGAATTCCGGTCTCCC
DNA 2: TGGTGGCTACGACGGGATT
B24: GUUAUGC (DNA:RNA)
RNA: B5 RNA with U25G, G28A, C30G
DNA 1: CAATCTGAATTCCGGTCTCCC
DNA 2: TGGTGGCTACGACGGGATT
B25: GCAUUGC (DNA:RNA)
RNA: B1 RNA with A25G, A26C, G29U, U31C
DNA 1: CAATCTGAATTCCGGTCTCCC
DNA 2: TGGTGGCTACGACGGGATT
B26: GUAUGCU (DNA:RNA)
RNA: B1 RNA with A25G, A26U, G30C
DNA 1: CAATCTGAATTCCGGTCTCCC
DNA 2: TGGTGGCTACGACGGGATT
B27: GUCAUGC (DNA:RNA)
RNA: B5 RNA with U25G, U27C, G28A, C30G
DNA 1: CAATCTGAATTCCGGTCTCCC
DNA 2: TGGTGGCTACGACGGGATT
B28: GCAUGCU (DNA:RNA)
RNA: B1 RNA with A25G, A26C, G30C
DNA 1: CAATCTGAATTCCGGTCTCCC
DNA 2: TGGTGGCTACGACGGGATT
B29: GAAUGCU (DNA:RNA)
RNA: B1 RNA with A25G, G30C
DNA 1: CAATCTGAATTCCGGTCTCCC
DNA 2: TGGTGGCTACGACGGGATT
B30: UGAGAAA (DNA:RNA)
RNA: B5 RNA with U26G, U27A, U29A, C30A, C31A
DNA 1: CAATCTGAATTCCGGTCTCCC
DNA 2: TGGTGGCTACGACGGGATT
B31: UCCUACG (DNA:RNA)
RNA: B5 RNA with U26C, U27C, G28U, U29A, C31G
DNA 1: CAATCTGAATTCCGGTCTCCC
DNA 2: TGGTGGCTACGACGGGATT

Residue numbers refer to the chain shown, from its start. Over roughly 16,000 sequences, “ka relative to ugcaugu” has its median near 0.0091; the highest 2% begin near 0.032. The full list was thinned out, with the highest values kept by preference.

This assay addresses T1, RBFOX1 RRM (Homo sapiens, UniProt Q9NWB1 109-208).
T1 sequence: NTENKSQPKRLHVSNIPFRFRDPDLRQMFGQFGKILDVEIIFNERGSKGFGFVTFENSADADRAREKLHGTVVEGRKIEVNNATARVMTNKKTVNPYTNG
The assay can be described thus: EMSA; HiTS-Eq, 1 nM pool, 10 min; buffer printed only for the single-RNA assays: 10 mM Tris pH 7.5, 150 mM NaCl, 3.4 mM EDTA, 0.001% NP-40, 30 C. To be noted: tags: His6 N-terminal (pET28a); label: 5' 32P. The essentials:
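A pool of RNA with 7 randomized nucleotides, 5′-radiolabelled and with DNA-annealed flanks, was equilibrated at 1 nM for 10 min in 50 µL with purified RbFox RRM, wild type or mutant, across increasing protein concentrations. Free RNA was separated by 8% native PAGE, excised, reverse-transcribed, barcoded by PCR and sequenced. Relative association constants were obtained from read-count changes of each RNA species versus the control reaction and normalised to the cognate motif.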
In the case of B1, the binding signal is 0.00783 KA relative to UGCAUGU.
For the molecule B2, the binding signal is 0.0132 KA relative to UGCAUGU.
The figure for B3 is 0.0022 KA relative to UGCAUGU; for B4 it is 0.00577 KA relative to UGCAUGU; for B5 it is 0.0149 KA relative to UGCAUGU.
The figure for B6 is 0.0302 KA relative to UGCAUGU.
As for B7, the binding signal was 0.0341 KA relative to UGCAUGU.
The figure for B8 is 0.0256 KA relative to UGCAUGU; for B9 it is 0.0195 KA relative to UGCAUGU.
The figure for B10 is 0.0392 KA relative to UGCAUGU; for B11 it is 0.0349 KA relative to UGCAUGU; for B12 it is 0.0241 KA relative to UGCAUGU.
The figure for B13 is 0.0272 KA relative to UGCAUGU; for B14 it is 0.00643 KA relative to UGCAUGU.
As for B15, the binding signal was 0.000959 KA relative to UGCAUGU.
For B16, the binding signal was 0.00709 KA relative to UGCAUGU.
The figure for B17 is 0.0137 KA relative to UGCAUGU; for B18 it is 0.00813 KA relative to UGCAUGU.
In the case of B19, the binding signal is 0.0237 KA relative to UGCAUGU.
The figure for B20 is 0.00634 KA relative to UGCAUGU.
Turning to B21, the binding signal was 0.627 KA relative to UGCAUGU.
The figure for B22 is 0.0131 KA relative to UGCAUGU.
The figure for B23 is 0.895 KA relative to UGCAUGU; for B24 it is 0.0151 KA relative to UGCAUGU.
The figure for B25 is 0.0184 KA relative to UGCAUGU; for B26 it is 0.018 KA relative to UGCAUGU.
With B27, the binding signal is 0.0144 KA relative to UGCAUGU.
The figure for B28 is 0.779 KA relative to UGCAUGU.
The figure for B29 is 0.0201 KA relative to UGCAUGU; for B30 it is 0.016 KA relative to UGCAUGU; for B31 it is 0.00598 KA relative to UGCAUGU.
